Source: PubChem BioAssay (Tox21)
“And” between values parts separate entries of the source, which are not always exact repeats. Equal values may be shown once. Some compounds were tested as several samples or in several runs, with calls that do not always agree. The source made the active and inactive calls. Unless noted, calls follow the shape of the dose curve; as a rule, active = well fitted curve in the direction sought with a large enough effect in the repeat runs; inconclusive = weak or mixed curves; inactive = no such curve, though single readings can be large; an effect the other way counts as inactive or inconclusive.

Tests used:
[1] = qHTS assay to identify small molecule antagonists of the thyroid receptor (TR) signaling pathway - cell viability counter screen (AID 743064); also: nearly all actives have a fitted effect of over 50% in size; also: potency is read from the fitted curve at half-maximal effect
Method in brief: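 GH3.TRE-Luc rat pituitary cells carrying a TRE-luciferase reporter were treated with compound plus 1 nM T3 (final) for 23.5 h at 37 °C. Viability was then read in the same wells by CellTiter-Fluor fluorescence after a further 30 min.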

[2] = qHTS assay to identify small molecule antagonists of the thyroid receptor (TR) signaling pathway (AID 743065); also: nearly all actives have a fitted effect of over 55% in size; also: potency is read from the fitted curve at half-maximal effect
Method in brief: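 Antagonism measured as loss of luciferase signal in GH3 cells stably carrying a TRE-luciferase reporter, co-treated with compound and T3 (1 nM final) for 23.5 h at 37 C. Viability was read in the same well by CellTiter-Fluor.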

[3] = system: thyroid hormone receptor (rat, GH3 cells); test: qHTS assay to identify small molecule agonists of the thyroid receptor (TR) signaling pathway (AID 743066; calls by dose curve; also: % is scaled to controls: 0 for no effect and ±100 for the full control effect)
[4] = target: Estrogen receptor (Homo sapiens) (UniProt P03372); test: qHTS assay to identify small molecule antagonists of the estrogen receptor alpha (ER-alpha) signaling pathway (AID 743069; active = well fitted curve in the direction sought with a large enough effect in the signal ratio in the repeat runs, not every such curve was filed as active; inconclusive = weak or mixed curves, or effect the other way; inactive = no such curve, though single readings can be large or run the other way; the % refers to the signal ratio; also: potency is read from the fitted curve at half-maximal effect)
Method in brief: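 Antagonist mode: compounds in DMSO were co-added with 17beta-estradiol to ER-alpha-bla HEK293 cells (2% charcoal-stripped serum) and left 18 h at 37C. Reporter inhibition was measured as FRET fluorescence after 2 h LiveBLAzer substrate at room temperature.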

[5] = qHTS assay to identify small molecule antagonists of the estrogen receptor alpha (ER-alpha) signaling pathway using the BG1 cell line (AID 743080; calls by dose curve;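 also: BG1 cells stimulated with 17beta-estradiol alongside compound; nearly all actives have a fitted effect of over 25% in size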; also: potency is read from the fitted curve at half-maximal effect)
Method in brief: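 BG1-Luc-4E2 cells (endogenous full-length ER-alpha, 4xERE luciferase) hormone-starved 5 days in charcoal-stripped FBS, plated 4,000/well for 24 h, then compound plus 17beta-estradiol for 21.5 h at 37 C; ONE-Glo luminescence read.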

[6] = qHTS assay to identify small molecule antagonists of the estrogen receptor alpha (ER-alpha) signaling pathway using the BG1 cell line - cell viability counter screen (AID 743081);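 also: compound given together with 17beta-estradiol as the ER stimulus; nearly all actives have a fitted effect of over 45% in size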; also: potency is read from the fitted curve at half-maximal effect
[7] = target: Aromatase (Homo sapiens) (UniProt P11511); test: qHTS assay to identify aromatase inhibitors (AID 743083); also: nearly all actives have a fitted effect of over 55% in size; also: potency is read from the fitted curve at half-maximal effect
[8] = qHTS assay to identify aromatase inhibitors - cell viability counter screen (AID 743084);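 also: cells stimulated with testosterone during compound exposure; nearly all actives have a fitted effect of over 55% in size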; also: potency is read from the fitted curve at half-maximal effect
[9] = target: Aryl hydrocarbon receptor (Homo sapiens) (UniProt P35869); test: qHTS assay to identify small molecule that activate the aryl hydrocarbon receptor (AhR) signaling pathway (AID 743085); also: nearly all actives have a fitted effect of over 15% in size; also: potency is read from the fitted curve at half-maximal effect;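 as to activation: HG2L7.5c1 human HepG2 liver cells with stably integrated DRE-driven firefly reporter; % is scaled to controls: 0 for no effect and ±100 for the full control effect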
Method in brief: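 HepG2 cells (HG2L7.5c1) stably carrying a firefly luciferase reporter driven by 20 dioxin responsive elements were exposed to compound for 24 h at 37C after a 5 h settling period; luminescence rise (ONE-Glo) indicated activation.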

[10] = qHTS assay to identify small molecule antagonists of the peroxisome proliferator-activated receptor gamma (PPARg) signaling pathway - cell viability counter screen (AID 743194); also: nearly all actives have a fitted effect of over 55% in size; also: potency is read from the fitted curve at half-maximal effect
Method in brief: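 Viability was measured as CellTiter-Glo luminescence in GeneBLAzer PPARg UAS-bla HEK293H cells. These cells had been exposed 17 h at 37 C to compounds together with rosiglitazone at 50 nM final, with the beta-lactamase readout taken in the same wells.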

[11] = qHTS assay for small molecule agonists of the antioxidant response element (ARE) signaling pathway - cell viability counter screen (AID 743203; calls by dose curve; also: nearly all actives have a fitted effect of over 55% in size; also: potency is read from the fitted curve at half-maximal effect)
Method in brief: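 Cytotoxicity was tested in parallel with the ARE reporter screen. ARE-bla HepG2 cells were exposed to compounds for 16 hrs, and viability was taken from CellTiter-Glo luminescence.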

[12] = qHTS assay for small molecule activators of the heat shock response signaling pathway - cell viability counter screen (AID 743209); also: nearly all actives have a fitted effect of over 50% in size; also: potency is read from the fitted curve at half-maximal effect
Method in brief: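 Cytotoxicity counter screen run in parallel with the HSE beta-lactamase reporter, using the same wells. HeLa HSE-bla cells received compound for 5 h at 37 C; ATP-based CellTiter-Glo luminescence was measured after 30 min at room temperature.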

[13] = qHTS assay to identify small molecule antagonists of the estrogen receptor alpha (ER-alpha) signaling pathway - cell viability counter screen (AID 743074; calls by dose curve;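 also: HEK293 cells carrying ER-alpha-UAS-bla reporter stimulated with 17beta-estradiol; nearly all actives have a fitted effect of over 45% in size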; also: potency is read from the fitted curve at half-maximal effect)
[14] = target: Estrogen receptor (Homo sapiens) (UniProt P03372); test: qHTS assay to identify small molecule agonists of the estrogen receptor alpha (ER-alpha) signaling pathway (AID 743075; calls by dose curve;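 also: HEK293 GripTite cells with ER-alpha and UAS-driven beta-lactamase reporter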; also: potency is read from the fitted curve at half-maximal effect; as to activation: % is scaled to controls: 0 for no effect and ±100 for the full control effect); conditions: HEK293 ER-alpha-UAS-bla, beta-lactamase FRET ratio, 18 h; activation: at 70.1 µM (top of the series)
[15] = target: Estrogen receptor (Homo sapiens) (UniProt P03372); test: qHTS assay to identify small molecule agonists of the estrogen receptor alpha (ER-alpha) signaling pathway using the BG1 cell line (AID 743079); conditions: BG1Luc4E2 cells, ERE-luciferase agonist, 22 h; also: % is scaled to controls: 0 for no effect and ±100 for the full control effect; nearly all actives have a fitted effect of over 20% in size
[16] = qHTS assay for small molecule agonists of the antioxidant response element (ARE) signaling pathway (AID 743202; active = well fitted activation curve with a large enough effect in the signal ratio in the repeat runs, not every such curve was filed as active; inconclusive = weak or mixed curves, or effect the other way; inactive = no such curve, though single readings can be large or run the other way; the % refers to the signal ratio; also: potency is read from the fitted curve at half-maximal effect)
Method in brief: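 After 16 hours of compound treatment at 37 C, HepG2 cells with a stably integrated ARE-driven beta-lactamase reporter were loaded 2 hours at room temperature with LiveBLAzer B/G FRET substrate and fluorescence intensity measured.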

[17] = qHTS assay to identify small molecule that activate the aryl hydrocarbon receptor (AhR) signaling pathway - cell viability counter screen (AID 743086); also: nearly all actives have a fitted effect of over 45% in size; also: potency is read from the fitted curve at half-maximal effect
Method in brief: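 Cytotoxicity counter screen: CellTiter-Fluor signal (30 min, 37 C) in 4000 HepG2 cells/well carrying the DRE-luciferase reporter, following 24 h compound exposure at 37 C.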

[18] = target: Peroxisome proliferator-activated receptor gamma (Homo sapiens) (UniProt P37231); test: qHTS assay to identify small molecule agonists of the peroxisome proliferator-activated receptor gamma (PPARg) signaling pathway (AID 743094; active = well fitted activation curve with a large enough effect in the signal ratio in the repeat runs, not every such curve was filed as active; inconclusive = weak or mixed curves, or effect the other way; inactive = no such curve, though single readings can be large or run the other way; the % refers to the signal ratio; also: % is scaled to controls: 0 for no effect and ±100 for the full control effect)
Method in brief: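 Cells from the PPARg UAS-bla HEK293H line are plated and incubated 5 h at 37C. Compounds in DMSO are pinned in and left 17 h at 37C. LiveBLAzer B/G substrate is then added for 1 h at room temperature before fluorescence is measured.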

[19] = target: Peroxisome proliferator-activated receptor gamma (Homo sapiens) (UniProt P37231); test: qHTS assay to identify small molecule antagonists of the peroxisome proliferator-activated receptor gamma (PPARg) signaling pathway (AID 743191; calls by dose curve; also: potency is read from the fitted curve at half-maximal effect; nearly all actives have a fitted effect of over 30% in size)
Method in brief: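 Beta-lactamase reporter under UAS control in HEK293H PPARg-bla cells; compound treatment 17 h at 37C. Read-out: fluorescence intensity after 1 h room-temperature incubation with LiveBLAzer B/G FRET substrate.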

[20] = qHTS assay for small molecule activators of the heat shock response signaling pathway (AID 743210; active = well fitted activation curve with a large enough effect in the signal ratio in the repeat runs, with a control signal flat, not every such curve was filed as active; inconclusive = weak or mixed curves; the % refers to the signal ratio; also: potency is read from the fitted curve at half-maximal effect)
Method in brief: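 Compound exposure lasted 5 h at 37 C in HeLa cells carrying a heat-shock-element-driven beta-lactamase reporter. Read-out: fluorescence intensity after 2.5 h room-temperature loading with LiveBLAzer B/G FRET substrate.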

Chain of Aromatase (Homo sapiens) (P11511 whole entry, looked up): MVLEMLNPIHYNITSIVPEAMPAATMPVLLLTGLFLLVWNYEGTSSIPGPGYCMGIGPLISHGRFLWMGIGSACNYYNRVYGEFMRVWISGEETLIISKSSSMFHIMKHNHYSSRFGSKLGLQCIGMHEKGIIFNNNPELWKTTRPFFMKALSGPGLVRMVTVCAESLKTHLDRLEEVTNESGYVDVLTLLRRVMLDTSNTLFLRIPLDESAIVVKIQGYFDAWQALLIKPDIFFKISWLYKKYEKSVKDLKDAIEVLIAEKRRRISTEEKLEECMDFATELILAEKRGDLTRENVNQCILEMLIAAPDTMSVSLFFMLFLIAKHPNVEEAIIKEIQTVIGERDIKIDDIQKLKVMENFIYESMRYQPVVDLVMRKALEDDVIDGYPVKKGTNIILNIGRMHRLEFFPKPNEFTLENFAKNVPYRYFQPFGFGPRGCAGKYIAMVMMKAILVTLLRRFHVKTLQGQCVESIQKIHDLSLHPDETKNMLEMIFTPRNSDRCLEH
Chain of Aryl hydrocarbon receptor (Homo sapiens) (P35869 whole entry, looked up): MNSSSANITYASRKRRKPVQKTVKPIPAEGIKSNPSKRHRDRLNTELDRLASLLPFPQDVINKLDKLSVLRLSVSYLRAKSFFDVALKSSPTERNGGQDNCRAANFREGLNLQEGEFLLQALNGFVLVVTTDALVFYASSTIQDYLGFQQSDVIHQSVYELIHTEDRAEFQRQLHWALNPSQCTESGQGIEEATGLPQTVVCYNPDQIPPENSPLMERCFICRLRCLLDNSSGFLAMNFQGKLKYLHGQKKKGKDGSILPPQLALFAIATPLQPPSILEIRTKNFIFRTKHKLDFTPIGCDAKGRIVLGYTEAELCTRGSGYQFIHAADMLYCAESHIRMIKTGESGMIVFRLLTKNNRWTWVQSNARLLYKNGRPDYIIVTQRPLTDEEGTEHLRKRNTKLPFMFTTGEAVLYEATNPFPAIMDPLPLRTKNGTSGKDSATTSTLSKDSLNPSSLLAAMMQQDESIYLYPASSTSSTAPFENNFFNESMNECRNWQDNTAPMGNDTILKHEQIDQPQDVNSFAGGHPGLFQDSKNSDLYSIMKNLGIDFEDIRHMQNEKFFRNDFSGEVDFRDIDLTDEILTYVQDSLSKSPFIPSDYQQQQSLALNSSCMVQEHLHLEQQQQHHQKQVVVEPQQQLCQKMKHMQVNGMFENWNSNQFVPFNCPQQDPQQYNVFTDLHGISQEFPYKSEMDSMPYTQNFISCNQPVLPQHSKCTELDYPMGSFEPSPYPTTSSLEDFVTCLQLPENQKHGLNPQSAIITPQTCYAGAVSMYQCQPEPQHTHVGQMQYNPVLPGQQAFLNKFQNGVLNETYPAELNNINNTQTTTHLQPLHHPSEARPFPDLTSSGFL
Chain of Peroxisome proliferator-activated receptor gamma (Homo sapiens) (P37231 whole entry, looked up): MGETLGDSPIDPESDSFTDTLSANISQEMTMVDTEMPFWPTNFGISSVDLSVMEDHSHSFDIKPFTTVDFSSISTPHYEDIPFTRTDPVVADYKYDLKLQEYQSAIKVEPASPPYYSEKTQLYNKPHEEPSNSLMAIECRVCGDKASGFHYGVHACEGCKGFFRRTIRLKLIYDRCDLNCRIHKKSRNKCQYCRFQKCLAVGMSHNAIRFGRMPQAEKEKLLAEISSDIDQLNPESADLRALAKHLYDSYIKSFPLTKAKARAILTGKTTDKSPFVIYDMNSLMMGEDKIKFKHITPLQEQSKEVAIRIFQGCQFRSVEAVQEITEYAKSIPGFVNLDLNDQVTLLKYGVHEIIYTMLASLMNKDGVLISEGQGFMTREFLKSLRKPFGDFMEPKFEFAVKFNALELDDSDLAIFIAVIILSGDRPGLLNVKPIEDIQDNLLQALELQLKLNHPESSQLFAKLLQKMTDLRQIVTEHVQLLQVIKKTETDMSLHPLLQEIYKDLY
Chain of Estrogen receptor (Homo sapiens) (P03372 whole entry, looked up): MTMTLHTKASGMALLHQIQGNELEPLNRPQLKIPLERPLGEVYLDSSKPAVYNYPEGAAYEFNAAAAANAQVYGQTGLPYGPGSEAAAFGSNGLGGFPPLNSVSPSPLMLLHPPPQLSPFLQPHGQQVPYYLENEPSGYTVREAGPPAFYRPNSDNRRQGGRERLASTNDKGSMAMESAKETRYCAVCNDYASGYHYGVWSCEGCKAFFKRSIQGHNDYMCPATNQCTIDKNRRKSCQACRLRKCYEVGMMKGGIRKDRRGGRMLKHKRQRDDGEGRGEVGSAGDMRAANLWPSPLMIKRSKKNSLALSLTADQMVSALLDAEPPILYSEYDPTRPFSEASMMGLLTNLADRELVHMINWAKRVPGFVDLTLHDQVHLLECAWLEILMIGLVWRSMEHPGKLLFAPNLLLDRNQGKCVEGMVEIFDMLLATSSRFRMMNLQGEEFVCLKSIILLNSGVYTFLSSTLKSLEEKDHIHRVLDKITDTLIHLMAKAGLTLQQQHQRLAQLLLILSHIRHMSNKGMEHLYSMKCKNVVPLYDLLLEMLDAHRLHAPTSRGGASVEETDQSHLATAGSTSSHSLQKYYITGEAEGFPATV

Oc1ccc(C2(c3ccc(O)cc3)CC3CC2C2CCCC32)cc1 (centres undefined)
inactive: Potency [3] | Potency [6] | Potency [9]
active: Potency [1] 26.2 µM | Potency [2] 29.4 µM | Potency [4] 0.0592 µM [inconclusive] | Potency [5] 1.31 µM | Potency [7] 1.86 µM | Potency [8] 33 µM | Potency [10] 26.5 µM | Potency [11] 58.7 µM | Potency [12] 52.8 µM

N=C1N=C(N)c2ccccc21
active: Potency [1] 21.7 µM | Potency [2] 15.4 µM | Potency [7] 38.6 µM | Potency [8] 61.1 µM | Potency [16] 19.3 µM | Potency [11] 54.5 µM | Potency [12] 49 µM
inactive: Potency [3] | Potency [13] | Potency [14] | activation ([15]; at 70.3 µM (top of the series)) 3.41% | Potency [6]

CC[C@H](c1ccc(O)cc1)[C@@H](CC)c1ccc(O)cc1
inactive: Potency [3] | Potency [4] | Potency [13] | Potency [6] | Potency [8] | Potency [9] | Potency [17] | Potency [18] | Potency [12]
inactive and 27.3 µM (active): Potency [7]
active: Potency [1] 30.6 µM | Potency [2] 19.3 µM | Potency [14] 0.2 nM [inconclusive] | activation [14] 38.2% [inconclusive] | activation ([15]; at 32.5 µM (top of the series)) 58.6% | activation ([15]; at 70.3 µM (top of the series)) -55.2% | Potency [5] 68.6 µM | Potency [19] 29.8 µM | Potency [16] 4.22 µM
54.5 µM (active) and inactive: Potency [11]

CCCC/C=C/CCCCO
inactive: Potency [1] | Potency [2] | Potency [3] | Potency [4] | Potency [13] | Potency [14] | Potency [5] | Potency [7] | Potency [8] | Potency [9] | Potency [17] | Potency [18] | Potency [16] | Potency [11] | Potency [12]

COc1ccc(-c2ccc3cc(C(=O)O)ccc3c2)cc1C12CC3CC(CC(C3)C1)C2
inactive: Potency [3] | Potency [13] | Potency [14] | activation ([15]; at 70.3 µM (top of the series)) -4.61% | Potency [6] | Potency [8] | Potency [9] | Potency [17] | Potency [18]
active: Potency [1] 1.68 µM | Potency [2] 1.33 µM | Potency [4] 7.56 µM [inconclusive] | Potency [10] 23.7 µM | Potency [11] 23.7 µM

NNc1nc(-c2ccc([N+](=O)[O-])cc2)cs1
active: Potency [1] 68.6 µM | Potency [2] 30.6 µM | Potency [13] 15.5 µM | Potency [6] 54.5 µM | Potency [7] 43.3 µM | Potency [8] 30.6 µM | Potency [9] 9.69 µM | Potency [10] 24.5 µM | Potency [16] 9.69 µM
inactive: Potency [3] | Potency [14]

O=c1[nH]cnc2nc[nH]c12
inactive: Potency [1] | Potency [2] | Potency [3] | Potency [4] | Potency [13] | Potency [14] | activation ([15]; at 70.3 µM (top of the series)) 8.82% | Potency [5] | Potency [6] | Potency [7] | Potency [8] | Potency [9] | Potency [18] | Potency [10] | Potency [16] | Potency [11] | Potency [12] | Potency [20]

C[n+]1ccn(Cc2ccccc2)c1
inactive: Potency [1] | Potency [2] | Potency [3] | Potency [4] | Potency [14] | Potency [6] | Potency [7] | Potency [9] | Potency [18] | Potency [10] | Potency [11] | Potency [12] | Potency [20]

CNC(=O)c1ccccc1
inactive: Potency [1] | Potency [2] | Potency [3] | Potency [4] | Potency [13] | Potency [14] | activation ([15]; at 70.3 µM (top of the series)) -14.7% | Potency [6] | Potency [7] | Potency [8] | Potency [9] | Potency [17] | Potency [18] | Potency [10] | Potency [11] | Potency [12] | Potency [20]

O=c1cccccc1O
inactive: Potency [3] | Potency [4] | Potency [13] | Potency [14] | activation ([15]; at 95 µM (top of the series)) -8.54% | Potency [6] | Potency [9] | Potency [10] | Potency [11]
active: Potency [1] 19.7 µM | Potency [2] 17.6 µM

O=C(c1ccc(F)cc1)C1CCN(CCn2c(=O)[nH]c3ccccc3c2=O)CC1
inactive: Potency [1] | Potency [2] | Potency [3] | Potency [4] | Potency [13] | Potency [14] | activation ([15]; at 70.3 µM (top of the series)) 21.8% | Potency [6] | Potency [7] | Potency [8] | Potency [9] | Potency [17] | Potency [18] | Potency [10] | Potency [16] | Potency [11] | Potency [12] | Potency [20]

CC(=O)N1CCN(c2ccc(OC[C@H]3CO[C@](Cn4ccnc4)(c4ccc(Cl)cc4Cl)O3)cc2)CC1
inactive and 27.3 µM (active): Potency [17]
inactive and 43.6 µM (active): Potency [13]
active: Potency [2] 26.6 µM and 15.4 µM | Potency [5] 13.3 µM | Potency [9] 6.68 µM | Potency [10] 43.6 µM | Potency [11] 61.1 µM
inactive and 21.7 µM (active): Potency [1]
inactive and 61.1 µM (active): Potency [8]
inactive: Potency [3] | Potency [4] | Potency [14] | Potency [6] | Potency [7]

C/C=C1/C(=O)C[C@H]2[C@@H]3CCC4=CC(=O)CC[C@]4(C)[C@H]3CC[C@]12C
active: Potency [2] 9.66 µM | Potency [20] 28.5 µM
inactive: Potency [1] | Potency [3] | Potency [13] | Potency [14] | Potency [6] | Potency [9] | Potency [17] | Potency [11] | Potency [12]

CC(=O)S[C@@H]1CC2=CC(=O)CC[C@]2(C)[C@H]2CC[C@@]3(C)[C@@H](CC[C@@]34CCC(=O)O4)[C@H]12
active: Potency [1] 27.3 µM | Potency [2] 26.6 µM and 27.3 µM | Potency [4] 12.3 µM [inconclusive] | Potency [7] 26.6 µM and 27.3 µM
inactive: Potency [3] | Potency [13] | Potency [14] | activation ([15]; at 70.3 µM (top of the series)) 7.41% and -17.9% | Potency [6] | Potency [8] | Potency [9] | Potency [17] | Potency [20]
